High-throughput results: PubChem BioAssay, National Center for Advancing Translational Sciences (NCATS)
Shown is part of a subset that was picked to be rich in hits.
DT40 TDP1 no CPT – qHTS for Inhibitors of human tyrosyl-DNA phosphodiesterase 1 (TDP1): qHTS in cells in absence of CPT. DT40 Tdp1-/- hTDP1 cells, no CPT, ATP luminescence, 48 h. Potency, µM (series often up to 46.2 µM), inactives show at the highest dose activity change, negative = growth inhibition, usual class: inhibitors. 420,000 compounds, 15% hits. AID 686978, 2013; also: potency is read from the fitted curve at half-maximal effect; nearly all actives have a fitted effect of over 55% in size
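A cellular qHTS used chicken DT40 cells lacking endogenous Tdp1 but carrying stably transfected human TDP1. Compounds were applied without camptothecin, and cell growth kinetics were judged by ATP-dependent luminescence after ≥48 hr.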
IL-1B inflam inh – inhibitors of inflammasome signaling (IL-1 beta secretion) | THP-1 LPS/ATP IL-1B secretion, AlphaLISA, 16 h; hits give low values | AID 743279 | activity change, % at 57.5 µM | 360,000 compounds, 4.7% hits; in the data active = activity change below about -50%; inconclusive = mostly about -30% to -49%
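THP-1 cells pretreated 1 hr with compounds (up to 57.5 uM final), then stimulated with LPS (250 ng/mL final) plus ATP (1.25 mM final); secreted IL-1B measured by AlphaLISA after 16 hr, decreased signal indicating inhibition.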
TDP1 cell CPT – DT40-hTDP1 cell growth loss with CPT; chicken DT40 Tdp1-/-;hTDP1 cells + 20 nM CPT, ATP luminescence, 48 h; Potency, µM (titrated, usually from 46.2 µM), for the others: at the top dose activity change, negative = growth inhibition, most hits filed as inhibitors; 420,000 compounds, 12% hits; AID 686979; also: potency is read from the fitted curve at half-maximal effect; nearly all actives have a fitted effect of over 55% in size
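Cell growth measured by CellTiter-Glo luminescence after a minimum 48 h, 37 C compound exposure with 20 nM CPT in Tdp1-knockout DT40 cells stably expressing hTDP1, seeded 400/well; qHTS titration format.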
HT1080 IDH1KD tx – HT-1080 IDH1 knockdown cell toxicity (counter line) | 360,000 compounds, 2% hits | HT-1080 IDH1 knockdown viability, ATP luminescence, 48 h | Potency, µM (highest dose often 46.1 µM), inactives show at the highest dose activity, negative = toxicity, usual class: cytotoxic;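 also: potency is read from the fitted curve at half-maximal effect; 0% = DMSO wells and -100% = cell-free medium wells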
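HT-1080-IDH1KD cells (IDH1 knocked down), 750/well in RPMI with 5% FBS, treated with compound 48 h at 37 degrees C. Viability by CellTiter-Glo luminescence, normalised to DMSO and no-cell wells; concentration-response curves classed.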
HT1080NT lethal – kills 2HG-producing HT-1080-NT fibrosarcoma cells | HT-1080-NT fibrosarcoma viability, CellTiter-Glo ATP luminescence, 48 h | Potency, µM (highest dose often 46.1 µM), without a hit: top-dose activity, negative = less viability, usual class: cytotoxic | 360,000 compounds, 1.6% hits;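 also: NT is the 2HG producing partner of a matched IDH1 knockdown line; potency is read from the fitted curve at half-maximal effect; 0% = DMSO-treated cells and -100% = media-only wells without cells; nearly all actives have a fitted effect of over 55% in size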
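750 cells/well, RPMI + 5% FBS; 2 h settle, compound pin-transfer, 48 h at 37 degrees C. CellTiter-Glo 10 min RT, luminescence. Normalized to DMSO and media-only wells.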
ALOX12 inh – inhibitors of human 12S-lipoxygenase ALOX12 | purified 12hLO, xylenol orange hydroperoxide absorbance | Potency, µM (top dose mostly 108 µM), for inactives: at the top dose activity change, negative = inhibition, hits mostly inhibitors | 580,000 compounds, 1.1% hits; also: potency is read from the fitted curve at half-maximal effect
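Hydroperoxide product was detected by ferrous iron/xylenol orange as the 573 to 405 nm absorbance ratio. Arachidonic acid at 40 uM (final) was turned over for 30 min at room temperature by 150 nM human 12hLO, pH 7.0 Hepes buffer, after 15 min compound preincubation.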
Starred values were filed as active, the others as inactive; ? = inconclusive; . = no result shown. Unless noted, calls follow the shape of the dose curve; as a rule, active = well fitted curve in the direction sought with a large enough effect; inconclusive = small, poorly fitted or top-dose-only effect, or another doubt; inactive = no such curve, though single readings can be large; an effect the other way counts as inactive or inconclusive. Unless noted, % is scaled to controls: 0 for no effect and ±100 for the full control effect.

SMILES | DT40 TDP1 no CPT | IL-1B inflam inh | TDP1 cell CPT | HT1080 IDH1KD tx | HT1080NT lethal | ALOX12 inh
CCc1nc(Nc2ccccc2OC)c2oc3ccccc3c2n1 | ? | -54* | ? | -21% | -19% | ?
COC(=O)N/N=C/c1cc([N+](=O)[O-])cc(Br)c1O | ? | 0 | -29% | -7% | -29% | 10%
CC1(c2ccc3ccccc3c2)NC(=O)N(CC(=O)N2CCN(Cc3ccccc3)CC2)C1=O (stereo not drawn) | 4.6µM* | ? | 8.2µM* | -17% | 5.8µM* | .
O=C(N(Cc1cccs1)c1cccc(C(F)(F)F)c1)C12CC3CC(CC(C3)C1)C2 | . | . | . | . | . | -22%
COc1ccc(-c2noc(CC3CCN(C(=O)c4ccc(OC)c(OC)c4)CC3)n2)cc1 | . | . | . | . | . | 41%
COc1ccc(CNC(=O)/C=C/c2ccc(S(=O)(=O)NCc3ccco3)cc2)cc1OC | 26µM* | -8 | ? | -1% | -6% | 1%
Cc1ccccc1N(C(=O)c1snc(C(N)=O)c1N)C(C)C(=O)NC1CCCCC1 (stereo not drawn) | -28% | -2 | 7% | 5% | 9% | -15%
CCOC(=O)[C@]12CCC=C1N(Cc1ccccc1)C(=O)[C@H](CC(=O)N1CCCCC1)C2 | ? | 7 | 21µM* | 13% | 16% | -1%
COc1cc(C(=O)OCC(=O)NCc2ccco2)cc(OC)c1OC | -18% | -67* | 1% | 2% | 6% | -29%
CC(=O)c1ccc(C(=O)Nc2ccc(N3CCOCC3)cc2)cc1 | 9% | -20 | 10% | 25% | 16% | 21%
COc1ccc(S(=O)(=O)Nc2cc3c(cc2C(C)=O)OCO3)cc1 | 4.6µM* | 21 | 10µM* | 18µM* | ? | 0%
CCOC(=O)[C@]12CCCC=C1N(Cc1ccco1)C(=O)[C@H](CC(=O)NCCCCc1ccccc1)C2 | ? | ? | 23µM* | ? | -21% | ?
CCCCn1cnc2c1c(=O)n(CC(=O)Nc1c(CC)cccc1CC)c(=O)n2CCC | . | . | . | . | . | 4%
Cc1nn(Cc2ccc(C(=O)N3CCCC3)o2)c(C)c1[N+](=O)[O-] | 18% | 45 | -16% | 1% | -4% | 11%
CCn1cnnc1-c1nn(C)c2c1CN(C(=O)CCCC1C(=O)Nc3ccccc31)CC2 (stereo not drawn) | . | . | . | . | . | 11%
CC1(C)CC(NC(=O)COc2ccc(Cl)cc2Cl)CC(C)(C)N1 | -13% | ? | -13% | -2% | -11% | -2%
CC(CNC(=O)Cn1ncc2c3ccccc3n(Cc3cccc(Cl)c3)c2c1=O)c1ccccc1 (stereo not drawn) | ? | . | 18µM* | . | . | ?
COc1ccc(-c2nc(CSCC(=O)NC3CCCc4ccccc43)c(C)o2)cc1OC (stereo not drawn) | 21µM* | -3 | ? | -7% | -11% | 0%
CC(C)(C)c1cc(CN2CCN(CCO)CC2)cc(C(C)(C)C)c1O | 21µM* | -1 | 13µM* | ? | 1% | ?
COc1cc(C(=O)Nc2nc(-c3ccc(C)cc3)cs2)ccc1OCC(=O)N1CCOCC1 | 21µM* | -11 | 23µM* | -3% | -20% | -7%
O=C(NCc1nc(-c2ccc(C(F)(F)F)cc2)no1)Nc1ccc(OC(F)(F)F)cc1 | 8.2µM* | -90* | ? | ? | 26µM* | 271%
O=C(Nc1nc(-c2ccc(S(=O)(=O)N3CCCCCC3)cc2)cs1)c1cccs1 | 21µM* | 10 | ? | -19% | -15% | -6%
CCC(=O)NCCc1cccc2cccnc12 | . | . | . | . | . | 7%
COc1ccc(NC(=S)Nc2ccccn2)cc1 | ? | -13 | ? | 15% | -15% | 0%
O=C(NCc1ccc(OC(F)(F)F)cc1)c1cccc2c1C(=O)c1ccc(N3CCCCC3)cc1S2(=O)=O | -14% | 3 | -6% | 3% | 0% | -4%
